Assay results: PubChem BioAssay (NCI)
The panel holds about 83,000 compounds, 20% with a hit somewhere; the sample as a whole holds those more often.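 Plates (96-well) were seeded with cells, treated with compound at one concentration, and incubated for 48 hours before percent growth was determined.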 A number with no mark means an inactive call. Calls of active or inactive are those of the source. Rule for the calls: active = growth percent below 10; inactive = the rest.

What was measured:
Experiment in all cases: NCI-60 one-dose screen, 48 h (100 = growth as untreated, 0 = no growth, -100 = all killed)
Conditions in all cases: 10 µM unless noted
NCI-H23 lung = test system: NCI-H23 lung
NCI-H226 lung = test system: NCI-H226 lung
NCI-H322M lung = test system: NCI-H322M lung
HOP-62 NSCLC = test system: HOP-62 NSCLC
NCI-H460 lung = test system: NCI-H460 lung
HOP-92 NSCLC = test system: HOP-92 NSCLC
NCI-H522 lung = test system: NCI-H522 lung
A549/ATCC NSCLC = test system: A549/ATCC NSCLC
786-0 renal = test system: 786-0 renal
DU-145 prostate = test system: DU-145 prostate
K-562 leukemia = test system: K-562 leukemia
MALME-3M melanoma = test system: MALME-3M melanoma
MDA-MB-231 breast = test system: MDA-MB-231 breast
RXF 393 renal = test system: RXF 393 renal
SF-268 CNS = test system: SF-268 CNS
SF-295 CNS = test system: SF-295 CNS
SF-539 CNS = test system: SF-539 CNS
UACC-257 melanoma = test system: UACC-257 melanoma
M14 melanoma = test system: M14 melanoma
COLO 205 colon = test system: COLO 205 colon

Structure (SMILES)	growth (NCI-H23 lung)	growth (NCI-H226 lung)	growth (NCI-H322M lung)	growth (HOP-62 NSCLC)	growth (NCI-H460 lung)	growth (HOP-92 NSCLC)	growth (NCI-H522 lung)	growth (A549/ATCC NSCLC)	growth (786-0 renal)	growth (DU-145 prostate)	growth (K-562 leukemia)	growth (MALME-3M melanoma)	growth (MDA-MB-231 breast)	growth (RXF 393 renal)	growth (SF-268 CNS) [%]	growth (SF-295 CNS)	growth (SF-539 CNS)	growth (UACC-257 melanoma)	growth (M14 melanoma)	growth (COLO 205 colon) [%]
Cc1cc(Nc2cccc(C(F)(F)F)c2)n2c(nc3ccccc32)c1C#N	25.1%	40.1%	36.9%	53.6%	17%	-2.32% (active)	20.7%	43.7%	58.9%	53.9%	22.1%	60.6%	54.2%	61.3%	51.3	53.9%	40.9%	11.9%	54.4%	–
CCCCCCCCN1C(=O)/C(=c2\sc3n(c2=O)C2C(NN=3)N(CC)C(=O)N2CC)c2ccccc21 (centres undefined)	79.1%	91.9%	83%	47.3%	88%	62.7%	66.6%	75.9%	65.7%	97.8%	92.6%	82.6%	71.5%	–	65.3	73%	59.9%	96.3%	95.4%	–
Cc1ccc(/C=C/C(=O)c2ccc(N)cc2)c(C)c1	10.4%	109%	93%	104%	97.2%	88.2%	-76.5% (active)	99.2%	-63.5% (active)	78.3%	–	-75.6% (active)	56.8%	–	36.6	95.5%	91%	108%	50.6%	60.3
COc1ccc(/C=C(/c2ccccc2)[N+](=O)[O-])cc1	-47.9% (active)	-6.73% (active)	4.07% (active)	-36.2% (active)	-23.3% (active)	-55.6% (active)	-83.6% (active)	5.17% (active)	-93.4% (active)	-85.5% (active)	-7.82% (active)	-44.2% (active)	-49.3% (active)	–	47.6	33.2%	-89.2% (active)	-0.12% (active)	42.8%	–
COc1cc2ncnc(Nc3ccc(C(=O)/C=C/c4ccc(C(F)(F)F)cc4F)cc3)c2cc1OC	99.5%	92.7%	99.7%	144%	108%	113%	98.3%	95.2%	85.6%	107%	58.4%	106%	90.7%	–	96.2	95.8%	93.7%	111%	97.9%	–
N#Cc1cc(-c2nc3ccccc3s2)c(=O)n(NS(=O)(=O)c2ccc(Cl)cc2)c1N	94.9%	80.8%	102%	89.6%	105%	98.6%	96.3%	117%	105%	110%	96.7%	105%	87.2%	109%	97.8	110%	93.9%	111%	97.5%	–
CCOc1ccc(/C=N/Nc2cc(C)nc3ccc(Cl)cc23)cc1	78.9%	79.5%	66.9%	94.4%	3.37% (active)	50.5%	58.4%	59.9%	33.2%	44.4%	-38.7% (active)	-38.9% (active)	43%	0.829% (active)	75.2	-64.6% (active)	83.6%	69.5%	-39.6% (active)	–
